Assay in all cases: log2 ratio of Biotin-Ahx-Ub-VS probe labelling (fragment/DMSO); higher = less target engagement (more negative = stronger competition), active = hit call of the paper (q ≤ 0.05, log2 ratio ≤ -1)
Conditions in all cases: compound concentration: 200 uM; treatment time: 3 h

For one test, the target named is UniProt O00507. The method in brief: (§1)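 Values give the average log2 ratio of fragment to vehicle, assessed by unpaired t-test on global-median-normalised Spectronaut label-free quantities. Proteins needed ≥2 unique peptides. HEK293T lysate (495 µg per sample) was treated in triplicate with fragment at 200 µM or vehicle for 3 h and then with Biotin-Ahx-Ub-VS at 0.5 µM final for 1 h. Labelled DUBs were NeutrAvidin-enriched, digested and run by diaPASEF LC-MS/MS.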

For a further test, the target named is UniProt P51784. The method in brief:
as §1

A further test has as its target T1, UniProt Q5T2D3.
T1 sequence (whole entry): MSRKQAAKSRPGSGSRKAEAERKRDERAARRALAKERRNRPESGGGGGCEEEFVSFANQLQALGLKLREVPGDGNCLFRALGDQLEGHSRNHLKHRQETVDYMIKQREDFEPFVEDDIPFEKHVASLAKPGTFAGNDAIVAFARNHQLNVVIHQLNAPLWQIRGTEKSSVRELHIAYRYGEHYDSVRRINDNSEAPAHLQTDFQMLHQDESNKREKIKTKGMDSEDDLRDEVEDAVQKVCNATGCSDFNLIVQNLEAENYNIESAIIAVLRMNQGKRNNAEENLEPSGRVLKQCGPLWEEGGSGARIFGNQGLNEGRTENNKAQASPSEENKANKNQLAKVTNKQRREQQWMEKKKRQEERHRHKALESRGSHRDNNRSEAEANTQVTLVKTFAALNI
Summed up:
as §1

The target of the next test is T2, UniProt Q8TE49.
T2 sequence (whole entry): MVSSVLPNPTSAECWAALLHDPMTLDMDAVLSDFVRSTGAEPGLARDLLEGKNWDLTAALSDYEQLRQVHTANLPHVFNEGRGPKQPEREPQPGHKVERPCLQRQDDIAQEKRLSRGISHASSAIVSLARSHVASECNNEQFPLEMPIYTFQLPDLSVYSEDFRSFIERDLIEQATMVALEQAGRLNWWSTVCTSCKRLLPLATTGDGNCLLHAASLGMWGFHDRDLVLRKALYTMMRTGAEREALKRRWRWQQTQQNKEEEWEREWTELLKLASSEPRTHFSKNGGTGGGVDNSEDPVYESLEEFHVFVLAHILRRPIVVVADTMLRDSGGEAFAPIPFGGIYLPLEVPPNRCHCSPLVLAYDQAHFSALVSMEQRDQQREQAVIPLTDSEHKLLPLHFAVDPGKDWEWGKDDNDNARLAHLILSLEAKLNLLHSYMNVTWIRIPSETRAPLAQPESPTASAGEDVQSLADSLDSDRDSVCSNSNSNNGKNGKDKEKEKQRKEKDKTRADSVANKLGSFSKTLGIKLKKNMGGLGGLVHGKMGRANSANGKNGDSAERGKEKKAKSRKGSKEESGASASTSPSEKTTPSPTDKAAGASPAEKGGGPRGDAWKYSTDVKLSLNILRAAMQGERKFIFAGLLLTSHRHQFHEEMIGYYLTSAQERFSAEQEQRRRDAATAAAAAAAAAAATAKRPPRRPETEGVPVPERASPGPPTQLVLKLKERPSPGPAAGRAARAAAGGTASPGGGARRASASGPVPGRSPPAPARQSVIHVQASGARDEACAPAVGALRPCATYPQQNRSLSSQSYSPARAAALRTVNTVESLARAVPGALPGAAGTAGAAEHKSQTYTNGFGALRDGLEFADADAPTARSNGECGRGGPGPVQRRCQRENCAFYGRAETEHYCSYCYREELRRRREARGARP
Summed up:
as §1

The next test has as its target T3, UniProt Q9P2H5.
T3 sequence (whole entry): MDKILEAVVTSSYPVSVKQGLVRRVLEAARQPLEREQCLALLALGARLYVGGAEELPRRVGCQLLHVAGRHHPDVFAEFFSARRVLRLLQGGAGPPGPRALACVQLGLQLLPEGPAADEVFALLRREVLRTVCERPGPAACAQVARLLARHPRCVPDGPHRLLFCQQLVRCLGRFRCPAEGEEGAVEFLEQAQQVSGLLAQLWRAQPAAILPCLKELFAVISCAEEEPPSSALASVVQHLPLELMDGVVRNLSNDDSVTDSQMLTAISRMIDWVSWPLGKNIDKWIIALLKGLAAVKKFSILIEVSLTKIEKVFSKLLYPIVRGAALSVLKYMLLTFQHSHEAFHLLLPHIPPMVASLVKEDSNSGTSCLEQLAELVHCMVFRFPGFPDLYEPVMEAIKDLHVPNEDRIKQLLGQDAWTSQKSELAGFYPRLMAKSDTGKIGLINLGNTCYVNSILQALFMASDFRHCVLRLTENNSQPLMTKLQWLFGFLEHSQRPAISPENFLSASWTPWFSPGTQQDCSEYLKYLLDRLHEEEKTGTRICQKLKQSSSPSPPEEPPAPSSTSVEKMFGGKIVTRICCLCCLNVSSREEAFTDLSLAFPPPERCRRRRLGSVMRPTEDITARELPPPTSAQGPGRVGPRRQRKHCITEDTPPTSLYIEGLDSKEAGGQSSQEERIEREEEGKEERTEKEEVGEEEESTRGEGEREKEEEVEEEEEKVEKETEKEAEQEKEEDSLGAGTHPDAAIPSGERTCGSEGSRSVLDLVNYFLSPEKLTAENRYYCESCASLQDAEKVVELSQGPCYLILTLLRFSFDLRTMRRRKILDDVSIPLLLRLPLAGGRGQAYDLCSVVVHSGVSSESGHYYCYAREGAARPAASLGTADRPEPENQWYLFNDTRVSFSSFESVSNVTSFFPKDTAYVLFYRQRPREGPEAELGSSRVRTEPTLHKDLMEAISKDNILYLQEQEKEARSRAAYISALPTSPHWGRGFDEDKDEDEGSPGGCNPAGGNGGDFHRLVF
The method in brief:
as §1

The target in a further test is T4, UniProt Q9UGI0.
T4 sequence (whole entry): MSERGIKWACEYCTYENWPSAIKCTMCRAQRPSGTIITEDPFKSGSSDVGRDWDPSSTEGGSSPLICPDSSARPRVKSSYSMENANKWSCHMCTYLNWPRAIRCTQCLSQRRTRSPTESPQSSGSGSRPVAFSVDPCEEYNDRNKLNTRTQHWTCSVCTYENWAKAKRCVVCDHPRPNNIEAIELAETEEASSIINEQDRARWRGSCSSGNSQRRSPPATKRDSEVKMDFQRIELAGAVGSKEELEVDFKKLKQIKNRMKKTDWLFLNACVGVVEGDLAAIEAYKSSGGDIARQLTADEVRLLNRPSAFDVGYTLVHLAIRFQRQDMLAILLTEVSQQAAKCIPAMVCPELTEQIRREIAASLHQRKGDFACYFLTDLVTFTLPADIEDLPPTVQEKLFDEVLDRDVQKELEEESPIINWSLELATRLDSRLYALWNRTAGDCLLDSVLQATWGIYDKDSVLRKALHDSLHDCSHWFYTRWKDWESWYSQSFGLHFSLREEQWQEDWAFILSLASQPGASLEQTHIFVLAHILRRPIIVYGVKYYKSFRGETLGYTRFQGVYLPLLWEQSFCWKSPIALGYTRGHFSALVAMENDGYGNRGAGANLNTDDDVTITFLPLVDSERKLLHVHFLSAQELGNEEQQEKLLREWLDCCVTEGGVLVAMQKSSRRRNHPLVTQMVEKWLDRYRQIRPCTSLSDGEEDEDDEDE
The method in brief:
as §1

In the next test the target is T5, YOD1 (UniProt Q5VVQ6).
T5 sequence (whole entry): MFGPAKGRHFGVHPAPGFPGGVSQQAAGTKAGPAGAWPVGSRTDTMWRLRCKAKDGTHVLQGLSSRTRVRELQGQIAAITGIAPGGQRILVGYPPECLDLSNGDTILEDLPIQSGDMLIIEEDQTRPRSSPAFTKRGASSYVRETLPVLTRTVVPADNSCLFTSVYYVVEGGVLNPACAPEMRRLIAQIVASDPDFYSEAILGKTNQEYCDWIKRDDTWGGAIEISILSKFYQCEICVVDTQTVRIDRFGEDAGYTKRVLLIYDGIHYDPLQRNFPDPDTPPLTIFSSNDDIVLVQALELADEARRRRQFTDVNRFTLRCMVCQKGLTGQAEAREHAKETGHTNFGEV
Summed up:
as §1

Unmarked numbers belong to inactive results.

UniProt O00507, sequence (O00507 whole entry, the tested form may be a part): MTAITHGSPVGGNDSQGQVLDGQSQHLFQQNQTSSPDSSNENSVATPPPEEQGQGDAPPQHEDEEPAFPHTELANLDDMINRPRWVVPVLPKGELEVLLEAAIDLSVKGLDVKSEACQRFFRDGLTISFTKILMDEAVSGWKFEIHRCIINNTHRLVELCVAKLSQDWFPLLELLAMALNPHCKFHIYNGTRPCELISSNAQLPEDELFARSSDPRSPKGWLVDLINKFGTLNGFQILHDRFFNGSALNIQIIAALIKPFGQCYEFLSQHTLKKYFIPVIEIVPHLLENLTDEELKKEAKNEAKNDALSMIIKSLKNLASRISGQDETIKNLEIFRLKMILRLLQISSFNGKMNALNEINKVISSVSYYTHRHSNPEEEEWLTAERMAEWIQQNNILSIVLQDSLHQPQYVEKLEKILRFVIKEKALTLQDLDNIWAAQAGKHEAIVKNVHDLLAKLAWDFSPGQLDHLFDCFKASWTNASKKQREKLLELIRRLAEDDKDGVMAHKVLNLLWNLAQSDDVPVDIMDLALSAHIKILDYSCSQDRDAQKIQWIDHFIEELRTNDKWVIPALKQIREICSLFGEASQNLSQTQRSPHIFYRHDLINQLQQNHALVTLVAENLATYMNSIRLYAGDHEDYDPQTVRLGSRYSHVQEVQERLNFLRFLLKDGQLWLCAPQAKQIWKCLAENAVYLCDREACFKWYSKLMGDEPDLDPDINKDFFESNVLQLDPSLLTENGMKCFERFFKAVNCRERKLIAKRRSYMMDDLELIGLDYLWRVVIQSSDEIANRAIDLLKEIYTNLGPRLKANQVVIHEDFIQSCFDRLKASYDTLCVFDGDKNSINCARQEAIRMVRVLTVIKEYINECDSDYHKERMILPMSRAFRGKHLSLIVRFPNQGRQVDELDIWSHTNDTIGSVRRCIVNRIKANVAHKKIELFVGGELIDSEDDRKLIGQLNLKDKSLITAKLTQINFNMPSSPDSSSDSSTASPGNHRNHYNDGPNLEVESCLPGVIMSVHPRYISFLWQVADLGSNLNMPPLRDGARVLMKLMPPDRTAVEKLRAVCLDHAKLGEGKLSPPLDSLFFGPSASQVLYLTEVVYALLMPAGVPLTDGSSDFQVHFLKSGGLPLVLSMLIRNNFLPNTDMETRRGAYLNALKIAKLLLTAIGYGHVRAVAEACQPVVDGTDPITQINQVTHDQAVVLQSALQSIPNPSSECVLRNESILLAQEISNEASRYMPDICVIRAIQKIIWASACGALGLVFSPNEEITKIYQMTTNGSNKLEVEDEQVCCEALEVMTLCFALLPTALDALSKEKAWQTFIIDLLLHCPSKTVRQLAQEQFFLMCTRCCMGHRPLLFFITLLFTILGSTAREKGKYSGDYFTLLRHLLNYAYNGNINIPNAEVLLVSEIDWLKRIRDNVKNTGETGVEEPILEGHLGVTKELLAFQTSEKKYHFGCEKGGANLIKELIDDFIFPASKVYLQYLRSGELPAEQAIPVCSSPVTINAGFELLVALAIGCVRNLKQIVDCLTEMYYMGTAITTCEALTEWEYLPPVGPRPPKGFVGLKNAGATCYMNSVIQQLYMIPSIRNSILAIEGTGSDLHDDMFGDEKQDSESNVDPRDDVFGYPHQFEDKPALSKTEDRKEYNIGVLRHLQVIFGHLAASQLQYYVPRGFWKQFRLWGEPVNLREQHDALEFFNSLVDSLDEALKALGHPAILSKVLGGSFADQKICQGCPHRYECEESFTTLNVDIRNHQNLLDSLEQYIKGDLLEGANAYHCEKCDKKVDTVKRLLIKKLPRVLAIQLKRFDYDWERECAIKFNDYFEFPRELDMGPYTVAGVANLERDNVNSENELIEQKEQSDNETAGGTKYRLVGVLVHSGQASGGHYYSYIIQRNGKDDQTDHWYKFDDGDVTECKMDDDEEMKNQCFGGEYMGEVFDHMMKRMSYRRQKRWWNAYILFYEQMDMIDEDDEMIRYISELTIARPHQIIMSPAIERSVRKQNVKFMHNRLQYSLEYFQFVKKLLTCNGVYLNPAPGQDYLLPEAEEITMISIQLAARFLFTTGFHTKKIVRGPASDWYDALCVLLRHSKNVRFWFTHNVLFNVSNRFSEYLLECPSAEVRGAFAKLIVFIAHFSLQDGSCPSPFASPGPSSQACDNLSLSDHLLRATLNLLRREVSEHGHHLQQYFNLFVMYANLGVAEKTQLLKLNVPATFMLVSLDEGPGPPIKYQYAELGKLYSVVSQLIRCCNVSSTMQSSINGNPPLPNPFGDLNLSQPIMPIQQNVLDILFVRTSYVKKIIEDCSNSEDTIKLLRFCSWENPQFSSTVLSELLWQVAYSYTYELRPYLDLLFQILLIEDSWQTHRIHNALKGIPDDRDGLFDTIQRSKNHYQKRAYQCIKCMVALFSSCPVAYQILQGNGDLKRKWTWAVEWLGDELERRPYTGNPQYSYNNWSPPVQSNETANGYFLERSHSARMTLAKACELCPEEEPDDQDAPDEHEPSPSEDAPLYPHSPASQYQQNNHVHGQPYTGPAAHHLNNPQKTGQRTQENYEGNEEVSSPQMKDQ
UniProt P51784, sequence (P51784 whole entry): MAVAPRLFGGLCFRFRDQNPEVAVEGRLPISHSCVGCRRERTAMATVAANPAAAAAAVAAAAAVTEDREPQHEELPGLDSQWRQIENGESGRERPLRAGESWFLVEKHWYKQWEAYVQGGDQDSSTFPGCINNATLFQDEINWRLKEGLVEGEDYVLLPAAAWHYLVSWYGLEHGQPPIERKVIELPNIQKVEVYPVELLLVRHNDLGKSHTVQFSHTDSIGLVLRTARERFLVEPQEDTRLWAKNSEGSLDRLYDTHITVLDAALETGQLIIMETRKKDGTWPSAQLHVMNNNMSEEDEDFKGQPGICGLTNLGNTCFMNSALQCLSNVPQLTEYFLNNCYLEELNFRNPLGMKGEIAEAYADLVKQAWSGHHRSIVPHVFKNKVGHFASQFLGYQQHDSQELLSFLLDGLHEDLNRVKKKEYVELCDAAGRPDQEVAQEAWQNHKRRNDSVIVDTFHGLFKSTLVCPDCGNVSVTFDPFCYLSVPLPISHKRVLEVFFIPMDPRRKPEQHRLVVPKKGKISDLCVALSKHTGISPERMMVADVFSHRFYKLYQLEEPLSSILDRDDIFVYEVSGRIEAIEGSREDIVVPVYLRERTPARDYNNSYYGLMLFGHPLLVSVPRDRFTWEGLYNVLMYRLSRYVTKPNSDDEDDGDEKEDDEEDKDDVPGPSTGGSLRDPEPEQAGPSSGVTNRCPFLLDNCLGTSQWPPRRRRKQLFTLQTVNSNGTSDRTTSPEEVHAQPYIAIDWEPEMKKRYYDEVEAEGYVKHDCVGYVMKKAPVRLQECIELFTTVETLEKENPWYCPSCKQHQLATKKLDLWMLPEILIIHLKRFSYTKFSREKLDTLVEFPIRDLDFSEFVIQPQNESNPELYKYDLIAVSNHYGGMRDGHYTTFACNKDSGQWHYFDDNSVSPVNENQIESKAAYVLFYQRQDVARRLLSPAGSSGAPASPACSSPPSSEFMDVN

In the case of `Cc1nnc(C(NC(=O)CCl)c2ccccc2)n1C` (stereo not given), the “log2 ratio of Biotin-Ahx-Ub-VS probe labelling” value (shortened to “log2 ratio”) in the test with UniProt O00507 was 1.12; in the test with UniProt P51784, 0.68; with UniProt Q5T2D3, 0.343; with UniProt Q8TE49, 0.469; in the test with UniProt Q9P2H5 it was 0.372; with UniProt Q9UGI0, 0.693. Moreover, the “log2 ratio” value with YOD1 is 0.747.

Consider `CS(=O)(=O)c1ccc(NC(=O)CCl)cc1`, for which the “log2 ratio” value in the test with UniProt O00507 was -0.0176; with UniProt P51784 it was -0.0206; in the test with UniProt Q5T2D3, -0.139; in the test with UniProt Q8TE49, -0.443; in the test with UniProt Q9P2H5, -0.192; with UniProt Q9UGI0 it was -0.87. Moreover, the “log2 ratio” value with YOD1 was 0.0991.

As to `O=C(CCl)NCC1(c2ccccc2)CC1`, the “log2 ratio” value with UniProt O00507 was 0.153; with UniProt P51784 it was 0.117; with UniProt Q5T2D3, -0.0752; with UniProt Q8TE49, -0.408; with UniProt Q9P2H5 it was -0.071; with UniProt Q9UGI0, -1.08 (active). Besides, in the test with YOD1, the “log2 ratio” value was 0.0857.

`CC(O)CC1CCN(C(=O)CCl)CC1` (stereo not given): the “log2 ratio” value in the test with UniProt O00507 is 0.0435; in the test with UniProt P51784, -0.0578; with UniProt Q5T2D3, -0.0758; with UniProt Q8TE49 it was -0.714; with UniProt Q9P2H5, 0.0392; with UniProt Q9UGI0, 0.164. Further, the “log2 ratio” value with YOD1 was -0.124.

On to `Cc1ccc(N(CCC#N)C(=O)CCl)cc1C`, for which the “log2 ratio” value in the test with UniProt O00507 is -0.369; with UniProt P51784 it was -0.0613; with UniProt Q5T2D3 it was -0.0739; in the test with UniProt Q8TE49, -2.2 (active); in the test with UniProt Q9P2H5, -0.14; with UniProt Q9UGI0, -1.49 (active). Moreover, in the test with YOD1, the “log2 ratio” value is 0.0402.

For the compound `O=C(CCl)N1CCc2sccc2C1`, the “log2 ratio” value in the test with UniProt O00507 was -0.0149; in the test with UniProt P51784 it was -0.207; in the test with UniProt Q5T2D3 it was -0.075; with UniProt Q8TE49, -1.18 (active); in the test with UniProt Q9P2H5 it was -0.371; with UniProt Q9UGI0, -1.9 (active). The “log2 ratio” value with YOD1 is -0.00804.

Regarding `NC(=O)C1CCCCN1C(=O)CCl` (stereo not given), the “log2 ratio” value in the test with UniProt O00507 is 0.156; with UniProt P51784, -0.0148; with UniProt Q5T2D3, -0.206; in the test with UniProt Q8TE49, -1.95 (active); with UniProt Q9P2H5 it was -0.204; in the test with UniProt Q9UGI0, -0.866. Moreover, the “log2 ratio” value with YOD1 is 0.154.

In the case of `Cc1cccnc1NC(=O)C1CCN(C(=O)CCl)CC1.Cl`, the “log2 ratio” value in the test with UniProt O00507 was -0.282; in the test with UniProt P51784, -0.0141; with UniProt Q5T2D3, -0.408; in the test with UniProt Q8TE49, -0.254; with UniProt Q9P2H5 it was -0.348; with UniProt Q9UGI0 it was -0.465. The “log2 ratio” value with YOD1 is -0.214.

Turning to `Cc1ccc(CC(NC(=O)CCl)c2ccccn2)cc1.Cl` (stereo not given), the “log2 ratio” value with UniProt O00507 is -0.0403; in the test with UniProt P51784 it was 0.188; with UniProt Q5T2D3, 0.254; with UniProt Q8TE49 it was 0.237; with UniProt Q9P2H5 it was -0.00516; in the test with UniProt Q9UGI0 it was -0.0851. Further, the “log2 ratio” value with YOD1 is 0.248.

In the case of `O=C(CCl)N1CCc2nc[nH]c2C1c1ccc(Cl)cc1` (stereo not given), the “log2 ratio” value with UniProt O00507 is -0.893; with UniProt P51784, 0.194; in the test with UniProt Q5T2D3 it was -0.0219; in the test with UniProt Q8TE49 it was -1.15 (active); with UniProt Q9P2H5 it was -0.000874; with UniProt Q9UGI0 it was -1.05 (active). Moreover, the “log2 ratio” value in the test with YOD1 is -0.117.

For the origin of these results see the supplement of paper PMC11732987, “Enantioselective OTUD7B fragment discovery through chemoproteomics screening and high-throughput optimisation” (Communications Chemistry, 2025).
